Measured values from PubChem BioAssay (Tox21).
“And” between values parts separate entries of the source, which are not always exact repeats. Identical values can stand only once. Inconclusive results are not listed. The source holds several records for some structures; these can differ, active in one and inactive in another. The source made the active and inactive calls. Unless noted, the call rests on the fitted dose curve; in most records, active means well fitted curve in the direction sought with a large enough effect in the repeat runs; inconclusive means weak or mixed curves; inactive means no such curve, though single readings can be large; an effect the other way counts as inactive or inconclusive.

Key:
[1] = qHTS assay to identify small molecule agonists of the vitamin D receptor (VDR) signaling pathway - cell viability counter screen (AID 743224); further: nearly all actives have a fitted effect of over 50% in size; further: potency means the concentration at half of the fitted maximal effect
Procedure, shortened: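 CellTiter-Glo viability readout on VDR-bla cells, measured after 16 h of compound treatment at 37C in the same wells.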

[2] = qHTS assay to identify small molecule antagonists of the vitamin D receptor (VDR) signaling pathway - cell viability counter screen (AID 743225); further: nearly all actives have a fitted effect of over 50% in size; further: potency means the concentration at half of the fitted maximal effect
Procedure, shortened: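 Viability counter screen run in the same wells as the beta-lactamase reporter assay: HEK 293T VDR-UAS-bla cells, 16 h compound exposure at 37C with 3 nM (final) 1-alpha,25-dihydroxyvitamin D3. CellTiter-Glo luminescence, 30 min, room temperature.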

[3] = qHTS assay to identify small molecule agonists of the NFkB signaling pathway - cell viability counter screen (AID 1159515; calls by dose curve; further: nearly all actives have a fitted effect of over 55% in size; further: potency means the concentration at half of the fitted maximal effect)
Procedure, shortened: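 Tox21 library compounds were tested for cytotoxicity against NFkB-bla ME-180 cells during a 5 hr exposure at 37 C. CellTiter-Glo luminescence served as the viability read-out.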

[4] = qHTS assay to identify small molecule agonists of the endoplasmic reticulum stress response signaling pathway (AID 1159516; active means well fitted activation curve with a large enough effect in the signal ratio in the repeat runs, not every such curve was filed as active; the % refers to the signal ratio)
Procedure, shortened: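 Fluorescence at 460 and 530 nm (405 nm excitation) reports beta-lactamase from an ER stress response element in HeLa cells treated 5 hr at 37 C.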

[5] = qHTS assay to identify small molecule agonists of the endoplasmic reticulum stress response signaling pathway - cell viability counter screen (AID 1159517; calls by dose curve; further: nearly all actives have a fitted effect of over 50% in size; further: potency means the concentration at half of the fitted maximal effect)
Procedure, shortened: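 After overnight attachment, ESRE-bla HeLa cells were treated with Tox21 library compounds for 5 hr. CellTiter-Glo luminescence, read 30 min post-addition at room temperature, reported viability.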

[6] = qHTS assay to identify small molecule antagonists of the retinoid-related orphan receptor gamma (ROR-gamma) signaling pathway - cell viability counter screen (AID 1159520); further: nearly all actives have a fitted effect of over 50% in size; further: potency means the concentration at half of the fitted maximal effect
Procedure, shortened: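 Cytotoxicity was read from cellular ATP (CellTiter-Glo luminescence) after 16 hr at 37 C with 1 uM doxycycline induction. The inducer was added 2 hr after compound transfer to Tet-on ROR gamma CHO cells.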

[7] = biological target: Nuclear receptor ROR-gamma (Homo sapiens) (UniProt P51449); assay: qHTS assay to identify small molecule antagonists of the retinoid-related orphan receptor gamma (ROR-gamma) signaling pathway (AID 1159521; further: nearly all actives have a fitted effect of over 50% in size; further: potency means the concentration at half of the fitted maximal effect)
Procedure, shortened: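 Luminescence readout (ONE-Glo, 30 min RT) after 16 h doxycycline induction; loss of signal scored as antagonism. CHO cells with TET-inducible RORγ and RORE-LUC reporter; compounds added 2 h before 1 uM final doxycycline.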

[8] = qHTS assay to identify small molecule agonists of the AP-1 signaling pathway - cell viability counter screen (AID 1159525; calls by dose curve; further: nearly all actives have a fitted effect of over 55% in size; further: potency means the concentration at half of the fitted maximal effect)
Procedure, shortened: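 Intracellular ATP by Cell Titer Glo luminescence (30 min, RT) in the same ME-180 AP-1-bla wells after the 5 h compound exposure at 37 °C. Normalised to tetra n-octyl ammonium bromide and DMSO controls.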

[9] = qHTS assay to identify small molecule agonists of the AP-1 signaling pathway (AID 1159526; calls by dose curve)
[10] = biological target: Retinoic acid receptor RXR-alpha (Homo sapiens) (UniProt P19793); assay: qHTS assay to identify small molecule agonists of the RXR signaling pathway (AID 1159527; calls by dose curve; further: nearly all actives have a fitted effect of over 35% in size; further: potency means the concentration at half of the fitted maximal effect)
Procedure, shortened: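 Agonist mode; 9-cis retinoic acid positive control. HEK 293T UAS-bla reporter cells, 2% charcoal-stripped FBS, 16 hr compound exposure at 37 C/5% CO2. LiveBLAzer B/G FRET substrate 2 hr RT; ex 405, em 460/530 nm.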

Measured: Potency

Sequence of Retinoic acid receptor RXR-alpha (Homo sapiens) (P19793 whole entry, looked up): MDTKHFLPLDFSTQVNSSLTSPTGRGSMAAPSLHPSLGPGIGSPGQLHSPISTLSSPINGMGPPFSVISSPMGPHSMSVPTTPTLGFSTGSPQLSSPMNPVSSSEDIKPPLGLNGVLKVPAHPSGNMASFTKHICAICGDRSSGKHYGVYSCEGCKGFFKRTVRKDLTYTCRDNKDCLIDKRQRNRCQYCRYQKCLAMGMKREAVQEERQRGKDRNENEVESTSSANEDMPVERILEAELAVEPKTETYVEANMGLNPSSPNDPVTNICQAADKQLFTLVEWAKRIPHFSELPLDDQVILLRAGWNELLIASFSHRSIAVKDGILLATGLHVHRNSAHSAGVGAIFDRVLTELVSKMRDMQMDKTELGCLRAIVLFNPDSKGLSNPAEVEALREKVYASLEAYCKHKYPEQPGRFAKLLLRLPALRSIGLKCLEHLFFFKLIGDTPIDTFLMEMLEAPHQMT

CCCOC(=O)c1cc(O)c(O)c(O)c1
active: [7] 27.2 µM
not listed: [10]
inactive: all other assays above

N[C@@H]1CONC1=O
inactive: all assays above

CCc1ccc(C(c2ccc(CC)cc2)C(Cl)Cl)cc1
not listed: [10]
inactive: all other assays above

C=C(C)C1CC=C(C)C(OC(C)=O)C1 (stereo unspecified)
inactive: all assays above

Cc1cc(C(C)(C)C)c(O)c(C(C)(C)C)c1
not listed: [7] | [10]
inactive: all other assays above

CCC(C)(C)C(=O)O[C@H]1C[C@@H](C)C=C2C=C[C@H](C)[C@H](CC[C@@H]3C[C@@H](O)CC(=O)O3)[C@H]21
active: [6] 9.44 µM | [7] 3.86 µM and 841 nM
not listed: [10]
inactive: all other assays above

Nc1cc(S(=O)(=O)O)cc2cc(S(=O)(=O)O)cc(O)c12
inactive and 24.5 µM (active): [10]
inactive and 30.6 µM (active): [7]
not listed: [4]
inactive: all other assays above

Cc1cccc2n[nH]nc12
not listed: [4]
inactive: all other assays above

CC1=CC(=O)c2ccccc2C1=O
inactive: [4]
active: [1] 17.4 µM and 11.9 µM | [2] 17.4 µM and 21.3 µM | [3] 24.5 µM | [5] 43.6 µM | [6] 15.4 µM and 29.8 µM | [7] 12.2 µM | [8] 17.4 µM

O
not listed: [7]
inactive: all other assays above

C=CC(=O)OCCCCCCOC(=O)C=C
44.2 µM (active) and inactive: [1]
not listed: [7] | [9] | [10]
inactive: all other assays above

Cc1ccc(-c2cc(C(F)(F)F)nn2-c2ccc(S(N)(=O)=O)cc2)cc1
active: [2] 48.8 µM | [6] 60.9 µM and 54.5 µM | [8] 48.8 µM and 54.9 µM
inactive: [1] | [3] | [4] | [5]

CNC1(C)C2CCC(C2)C1(C)C (stereo unspecified)
not listed: [1]
inactive: all other assays above

CCCCOCCOC(=O)c1ccccc1C(=O)OCCOCCCC
30.2 µM (active) and inactive: [1]
not listed: [9]
inactive: all other assays above

COc1ccc(CCN2CCC(Nc3nc4ccccc4n3Cc3ccc(F)cc3)CC2)cc1
active: [1] 3.98 µM and 10.6 µM | [2] 6.3 µM and 23.9 µM | [3] 17.8 µM | [5] 31.6 µM | [6] 17.6 µM and 26.6 µM | [7] 9.9 µM and 11.9 µM
35.4 µM (active) and inactive: [8]
inactive: [4] | [9]

O=S(=O)(O)c1ccc2nc(-c3ccccc3)[nH]c2c1
active: [1] 13.1 µM | [3] 13.1 µM | [5] 46.6 µM
inactive: [4] | [9] | [10]

COC(=O)[C@H]1[C@H]2C[C@@H]3c4[nH]c5cc(OC)ccc5c4CCN3C[C@H]2C[C@@H](OC(=O)c2cc(OC)c(OC)c(OC)c2)[C@@H]1OC
inactive and 31.8 µM (active): [2]
active: [7] 30.6 µM and 28.1 µM
not listed: [10]
inactive: all other assays above

Nc1ccc(O)cc1
63.5 µM (active) and inactive: [6]
31.8 µM (active) and inactive: [7]
32.1 µM (active) and inactive: [8]
inactive: all other assays above

CN(C)c1ccc2nc3ccc(=[N+](C)C)cc-3sc2c1
inactive and 21.9 µM (active): [2]
active: [1] 49 µM and 2.98 µM | [6] 16.6 µM and 13.7 µM | [8] 16.7 µM and 43.6 µM
inactive: [3] | [4] | [5]
inactive and 34.4 µM (active): [7]

CC(=O)O[C@]1(C(C)=O)CC[C@H]2[C@@H]3C[C@H](C)C4=CC(=O)CC[C@]4(C)[C@H]3CC[C@@]21C
active: [7] 26.6 µM
not listed: [9] | [10]
inactive: all other assays above

C=CC(=O)OCCCCCCCC
inactive: all assays above

CCCCCCCCCCCC[N+](C)(C)C
active: [1] 49 µM and 21.9 µM | [2] 54.9 µM | [7] 24.3 µM and 21.7 µM
not listed: [5] | [10]
inactive: all other assays above

COc1ccc(CCN(C)CCCC(C#N)(c2ccc(OC)c(OC)c2)C(C)C)cc1OC (stereo unspecified)
inactive: [3] | [5] | [6] | [7] | [8]

CCC(C)(Oc1ccc(C2(c3ccc(OC(C)(CC)C(=O)O)cc3)CCCCC2)cc1)C(=O)O (stereo unspecified)
inactive: all assays above

OCCOCCN1CCN(C(c2ccccc2)c2ccc(Cl)cc2)CC1 (stereo unspecified)
47.9 µM (active) and inactive: [7]
not listed: [10]
inactive: all other assays above

O=C(O)CP(=O)(O)O
not listed: [1]
inactive: all other assays above

Cc1cc(C2(c3cc(C)c(O)cc3C)OS(=O)(=O)c3ccccc32)c(C)cc1O
not listed: [5]
inactive: all other assays above

c1ccc2cc3c(ccc4ccccc43)cc2c1
not listed: [4]
inactive: all other assays above

CC(C)(C)c1cc(C(C)(C)C)c(O)c(C(C)(C)C)c1
active: [1] 38.9 µM
inactive and 49 µM (active): [8]
not listed: [10]
inactive: all other assays above

CC(=O)N[C@@H](CS)C(=O)O
inactive: all assays above

CCn1c2ccccc2c2cc(N)ccc21
active: [7] 19.1 µM
not listed: [4]
inactive: all other assays above

O=C1Nc2ccccc2C1(c1ccc(O)cc1)c1ccc(O)cc1
active: [3] 0.174 µM
not listed: [8] | [9]
inactive: all other assays above

O=Nc1ccc(Nc2ccccc2)cc1
active: [1] 17.5 µM and 49 µM | [6] 19.4 µM and 15.4 µM | [7] 7.74 µM and 10.9 µM
inactive: [3] | [4] | [8]

CC(C)(O)CCC(C)(C)O
inactive: all assays above

O=C1CC2(CCCC2)CC(=O)N1CCCCN1CCN(c2ncccn2)CC1
27.3 µM (active) and inactive: [7]
not listed: [10]
inactive: all other assays above

OCCN1CCNCC1
60.5 µM (active) and inactive: [6]
not listed: [7]
inactive: all other assays above

CCc1cc(C(C)(C)C)c(O)c(C(C)(C)C)c1
not listed: [10]
inactive: all other assays above

CCN(CC)C(=S)SSC(=S)N(CC)CC
1 µM (active) and inactive: [3]
active: [1] 110 nM and 39.8 nM and 188 nM | [6] 24.3 µM and 176 nM | [7] 344 nM and 44.3 nM and 188 nM
inactive: [2] | [5]
